{"source": "PubChem BioAssay AID463183", "about": "(Sanford-Burnham Center for Chemical Genomics, 2010)", "note": "Some of the results follow. Calls of active or inactive are those of the source.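 How the source made its calls: active means inhibition of lipid droplet metric at least 50%, with more than 300 cells in each of four replicates; inconclusive means wells under 300 cells, flagged as toxic or low count; inactive means the rest.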", "data": [{"assay": "hepatocyte lipid droplet accumulation inhibitors, confirmation, imaging, AML12 mouse hepatocytes, single concentration, high-content (AID 463183);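 on cell count: cells counted after overnight compound exposure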;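 on inhibition: plate controls were DMSO with oleic acid for no effect and 5 µM Triacsin-C for full effect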", "settings": "BODIPY lipid droplet imaging, at 5.2 µM, droplets induced with 100 µM oleic acid; cell count: measured here: cell count, cytotoxicity; inhibition: stronger effect = higher value", "units": {"cell count": "cells"}, "values": [{"smiles": "CCCCN1C(=O)/C(=C/C=C2/C=Cc3ccccc3N2CC)SC1=S", "inhibition": "-4.78% (inactive)", "cell count": 1580}, {"smiles": "CCCc1ccc(-c2csc(NC(=O)Cc3cccs3)n2)cc1", "inhibition": "104% (active)", "cell count": 1560}, {"smiles": "CCOc1ccc(CCNC(=O)Nc2ccccc2)cc1OCC", "inhibition": "109% (active)", "cell count": 1550}, {"smiles": "CCOC(=O)C1=C(CC)OC(N)=C(C#N)C1c1ccc(F)cc1F", "note": "(configuration not stated)", "inhibition": "10.3% (inactive)", "cell count": 1680}, {"smiles": "CCCN(CCC)c1ccc(C(O)c2nnc(-c3ccccc3)o2)cc1", "note": "(configuration not stated)", "inhibition": "106% (active)", "cell count": 1610}, {"smiles": "COc1ccc(Cl)cc1NC(=O)CN(C)C(=O)CCCc1c[nH]c2ccccc12", "cell count": 1450, "inhibition": "85% (active)"}, {"smiles": "Cc1c(C(=O)NCc2ccccc2)cnn1-c1ccccc1", "cell count": 1670, "inhibition": "26.9% (inactive)"}, {"smiles": "O=C1Nc2ccc(Br)cc2/C1=N/N=C/C1=C(N2CCOCC2)C(=C\\c2ccccc2)/CC1", "inhibition": "65.8% (active)", "cell count": 1660}, {"smiles": "Cc1ccc(N2C(=O)C(NC(=O)c3c(F)cccc3F)(C(F)(F)F)C3=C2CC(C)(C)CC3=O)cc1", "note": "(configuration not stated)", "cell count": 1590, "inhibition": "87.5% (active)"}, {"smiles": "O=C(CN1CCc2cc3c(cc2C1)OCCCO3)Nc1ccccc1", "cell count": 1530, "inhibition": "15.8% (inactive)"}, {"smiles": "CCc1ccc(NC(=O)C(C)OC(=O)/C=C/c2cccc([N+](=O)[O-])c2)cc1", "note": "(configuration not stated)", "inhibition": "48% (inactive)", "cell count": 1510}, {"smiles": "O=[N+]([O-])c1ccccc1N/N=C1\\CCc2ccccc21", "cell count": 1520, "inhibition": "31.2% (inactive)"}, {"smiles": "COc1cccc(/C=C(/CC(=O)Nc2ccc(N3CCOCC3)cc2)c2nc3ccccc3s2)c1", "inhibition": "94.7% (active)", "cell count": 1580}, {"smiles": "COc1ccc(/C=C(\\NC(=O)c2ccc(OCC(C)C)cc2)C(=O)OCc2ccco2)cc1", "inhibition": "91.6% (active)", "cell count": 1460}, {"smiles": "Cc1cc(C(=O)NC2CCCc3c2cnn3-c2cccc(C)c2C)c(C)o1", "note": "(configuration not stated)", "inhibition": "78.5% (active)", "cell count": 1560}, {"smiles": "CN(C)c1ccc(Nc2c3c4c(cccc4n(C)c2=O)C(=O)c2ccccc2-3)cc1", "inhibition": "14.8% (inactive)", "cell count": 1580}, {"smiles": "COCCCNC(=O)CN1C(=O)CSc2ccc(S(=O)(=O)N3CCOCC3)cc21", "cell count": 1530, "inhibition": "-1.8% (inactive)"}, {"smiles": "CC(NC(=O)c1cccc2ccccc12)c1ccc2c(c1)CCCC2", "note": "(configuration not stated)", "inhibition": "98.5% (active)", "cell count": 1640}, {"smiles": "COc1cc(/C=N/NC(=O)Nc2ccccc2)ccc1OCCOc1ccccc1C", "cell count": 1640, "inhibition": "-21.6% (inactive)"}, {"smiles": "CCCN(CCC)c1nc2c(C)cccn2c(=O)c1/C=C1/SC(=S)N(Cc2ccco2)C1=O", "inhibition": "51.2% (inactive)", "cell count": 1560}, {"smiles": "Cn1c(=O)[nH]c(=O)c2c1nc(N1CCN(C(c3ccccc3)c3ccccc3)CC1)n2CCO", "inhibition": "78.2% (active)", "cell count": 1570}, {"smiles": "CCOc1ccc(CCNC(=O)CCc2nnc3ccc(N4CCCC4)nn23)cc1OCC", "inhibition": "100% (active)", "cell count": 1650}, {"smiles": "CC(C)(C)NC(=O)Cn1cnc2cc([N+](=O)[O-])ccc2c1=O", "inhibition": "21.8% (inactive)", "cell count": 1630}, {"smiles": "COc1ccc(OC)c(-c2csc(-c3cccs3)n2)c1", "inhibition": "13.4% (inactive)", "cell count": 1580}, {"smiles": "COc1ccc(C(C(=O)NC(C)(C)C)N(Cc2ccc(F)cc2)C(=O)CCC(=O)Nc2cc(C)on2)cc1", "note": "(configuration not stated)", "inhibition": "108% (active)", "cell count": 1630}, {"smiles": "Cc1cc(NC(=O)CSc2nc(C(C)C)nc3sc4c(c23)CCC(C)C4)no1", "note": "(configuration not stated)", "cell count": 1700, "inhibition": "105% (active)"}]}]}
